Data on 40 compounds can be found in PubChem BioAssay (NCI).

The panel holds about 83,000 compounds, 20% with a hit somewhere; the sample as a whole holds those more often.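 Each cell line was grown in a 96-well plate and treated with one concentration of compound for 48 hours. Values below 10 were considered active.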 The source made the active and inactive calls.

This experiment deals with HL-60(TB) leukemia. As to the kind of experiment: NCI-60 one-dose screen, 48 h (100 = growth as untreated, 0 = no growth, -100 = all killed). Conditions: 10 µM unless noted.
`COc1ccc(/C=N/NC(=O)c2[nH]c3ccc(Br)cc3c2-c2ccccc2)o1`: the growth is -20.2% (active). The same measure for `O=C(/C=C/c1cccc(F)c1)c1cccc(OCCCCOc2cccc(C(=O)/C=C/c3cccc(F)c3)c2)c1`: 101% (inactive); for `CN1CCN(c2nc(-c3cnc4ccccc4n3)cc3ccccc23)CC1`: -36.2% (active); for `O=c1[nH]c2cc(Cl)ccc2n1C1CCN(c2ccc3nnc(Cl)n3n2)CC1`: 93.1% (inactive). Regarding `COc1cc2oc(-c3cccc(N)c3)cc(=O)c2c(OC)c1OC`, the growth is 96.8% (inactive). The same measure for `COc1cc(CNC(=O)/C=C/c2ccccc2)ccc1OCC(=O)NO`: 121% (inactive); for `CCO/C=N/C1=C(C#N)C(c2ccc(F)cc2)c2sc3c(C)cccc3c2O1` (stereo not given): -22.8% (active). The same measure for `CCC1=Cc2c(OC)cccc2OC12C=Cc1c(OC)cccc1O2` (stereo not given): -6.34% (active). Then `Cc1cccc(NC(c2cc3cccc4ccc5cccc2c5c43)c2nnnn2C(C)(C)C)c1C` (stereo not given), with 91.9% (inactive); and `CCCCCCNC(=O)Oc1ccc(/C(=C(/C)c2ccc(Cl)cc2)c2ccc(OCCN3CCCCCC3)cc2)cc1`, with 32.4% (inactive). In the case of `Cn1cc(-c2nn3cc(-c4ccncc4)nc3s2)c2cc(Br)ccc21`, the growth is 17.3% (inactive).

As for `COc1cc(-c2nnc(SCc3ccc(O)c4ncccc34)n2-c2ccccc2)cc(OC)c1OC`, the growth is -17.8% (active). Take `O=C1CSC(=O)N1Cc1cc2ccccc2nc1Cl`: the growth is 101% (inactive). For the compound `O=C(CN1CCN(c2cc(=O)n(-c3ccccc3)c3ccccc23)CC1)Nc1nc(-c2ccccc2)cs1`, the growth was 37.1% (inactive).

Regarding `O=C(c1cccc(F)c1)n1ccc2cc(NC(=S)Nc3cccnc3)ccc21`, the growth was 85.8% (inactive). The same measure for `COc1cc(-c2nn(C(C)(C)C)cc2-c2ccnc(NCCCNS(=O)(=O)c3cccc(F)c3)n2)ccc1Cl`: 81.9% (inactive); for `COc1ccc(Cn2cc3c(c2-c2cc(OC)c(OC)c(OC)c2)CCc2c(CN4CCCC4)noc2-3)cc1`: 3.57% (active); for `C#Cc1cc(OC)c(C(=O)Nc2ccc(F)cc2C(=O)Nc2cccc(S(=O)(=O)C(F)(F)F)c2)cn1`: -51.6% (active).

On to `Nc1n[nH]c2cccc(C#Cc3cccc(NC(=O)c4cccc(OC(F)(F)F)c4)c3)c12`, for which the growth is 17.7% (inactive). In the case of `CN1CCN(c2ccc(Nc3nc(NCCCNS(=O)(=O)c4ccc(C(F)(F)F)cc4)c4sccc4n3)cc2)CC1`, the growth was -47.4% (active). Then `Oc1ccc(CSc2nnc(-c3ccc(Oc4ccccc4)cc3)o2)c2cccnc12`, with 19.1% (inactive). Then `Cc1cc(C(=O)Nc2sc3c(c2C(N)=O)CCC(=O)C3)ccc1OCCN1CCCCC1`, with 63.3% (inactive). As to `COc1cc(C(=O)c2cc(C(C)=O)c3ccc(C)cn23)cc(OC)c1OC`, the growth was 8.8% (active). The same measure for `Cc1ccc(NC(=O)Nc2nc3ccc([N+](=O)[O-])cc3s2)cc1`: -17.2% (active); for `Cn1ccnc1C(=O)/C=C/c1ccc(CNC(=O)c2ccc(S(F)(F)(F)(F)F)cc2)cc1`: -4.98% (active); for `CCN1C(=O)N(CC)C2SC(N/N=C/c3ccc(OC)cc3)=NC21` (stereo not given): -16.6% (active).

Regarding `COc1ccc(-c2cnc(NC(=O)CCCCCCNC(=O)C(O)(O)C(F)(F)F)s2)cc1`, the growth is 10.5% (inactive). The same measure for `N#C/C(=C\c1ccc2ccccc2c1)C(=O)Nc1sc2c(c1C#N)CCC2`: 103% (inactive); for `O=C(CSc1nc2ccccc2c(=O)n1-c1ccc(Cl)c(Cl)c1)Nc1ccc(S(=O)(=O)Nc2ccc(Cl)nn2)cc1`: 106% (inactive). For `Brc1cccc(-c2cc(-c3ccc4c(c3)OC=CO4)[nH]n2)c1`, the growth is 14.7% (inactive).

For `COc1ccc(S(=O)(=O)n2cc(C=O)c3ccccc32)c(OC)c1`, the growth is 4.32% (active).

Turning to `OC1CCN(CCCOc2c3ccc(Cl)cc3nc3c2oc2ccc(Cl)cc23)CC1`, the growth is 22.4% (inactive). The same measure for `CCCCCN1C(=O)/C(=c2\sc3n(c2=O)C2C(NN=3)N(CC)C(=O)N2CC)c2cccc(C)c21` (stereo not given): 11.9% (inactive). The same measure for `C#Cc1nc(C(=O)NCCCCCCC(=O)NO)cs1`: -51.7% (active); for `CC(C)=CCc1c2c(c(O)c3c1O[C@]14C(=C[C@@H]5C[C@H]1C(C)(C)O[C@@]4(C/C=C(/C)C(=O)O)C5=O)C3=O)CC(O)C(C)(C)O2` (stereo not given in full): -17.2% (active); for `CCN(CC)CCOc1ccc(C(=C(C)Cc2ccc(OC)cc2)c2ccc(OCCN(CC)CC)cc2)cc1`: -42.3% (active).

For `CCCCCc1ccc(S(=O)(=O)Nc2cc(-c3csc(N)n3)ccc2OC)cc1`, the growth was 60.8% (inactive). Then `CCNC(=O)N1CCc2cc(OC)c(OCCc3ccc(OC)c(N)c3)cc2C1c1ccc(C)cc1C` (stereo not given), with 16.5% (inactive). Then `N#C/C(=C\c1cccc2c1OCO2)C(=O)Nc1sc2c(c1C#N)CCCC2`, with 105% (inactive); and `CC(=O)c1ccc(Nc2nc(SCC(C)C)nc(-c3ccc(F)cc3)c2C#N)cc1`, with 103% (inactive).
